Results: the supplement of paper PMC7156485

Assays:
Details in all cases: concentration: 10 µM; 24 h
HCC1569 [1] = test: cell number relative to DMSO (% of DMSO); higher = more cells (less growth inhibition / toxicity)
How it was run: (§1)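 For HCC1569 and TDF cells, compounds at 10 µM were applied for 24 h at 37 °C in triplicate in 384-well plates. Cells were fixed in 3.7% formaldehyde, stained for H1.0 and with DAPI, and imaged at ×10 over six fields per well. The endpoint, H1.0 nuclear intensity or cell number, is shown as percent of the plate control using the median of replicates. Positional effects were smoothed for HCC1569 only.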

TDF [2] = test: as above
How it was run: as §1

TDF [3] = test: H1.0 immunofluorescence intensity relative to DMSO (% of DMSO); higher = stronger H1.0 induction, active = 120 or more
How it was run: as §1

HCC1569 [4] = test: H1.0 immunofluorescence intensity relative to DMSO (% of DMSO); higher = stronger H1.0 induction, active = 140 or more
How it was run: as §1
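Throughout, for H1.0 immunofluorescence intensity relative to DMSO: TDF is a line of transformed human dermal fibroblasts of mesenchymal origin.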
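Throughout, for cell number relative to DMSO: TDF denotes transformed human dermal fibroblasts of mesenchymal origin.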

SMILES: Cl.Cl.N=C(N)c1ccc(N)cc1 [4-Aminobenzamidine dihydrochloride]
- cell number (HCC1569 [1]): 99.9
- cell number (TDF [2]): 102
- H1.0 immunofluorescence intensity (TDF [3]): 92.2 (inactive)
- H1.0 immunofluorescence intensity (HCC1569 [4]): 94.1 (inactive)

SMILES: O=C1OC(C(O)CO)C(O)=C1O (stereo unspecified) [Ascorbic acid]
- cell number (HCC1569 [1]): 100
- cell number (TDF [2]): 103
- H1.0 immunofluorescence intensity (TDF [3]): 94 (inactive)
- H1.0 immunofluorescence intensity (HCC1569 [4]): 95.2 (inactive)

SMILES: CNCC(O)c1cccc(O)c1.Cl (stereo unspecified) [Phenylephrine hydrochloride]
- cell number (HCC1569 [1]): 107
- cell number (TDF [2]): 101
- H1.0 immunofluorescence intensity (TDF [3]): 97.5 (inactive)
- H1.0 immunofluorescence intensity (HCC1569 [4]): 94.3 (inactive)

SMILES: CCOC(=O)C1OC1C(=O)NC(CC(C)C)C(=O)NCCC(C)C (stereo unspecified)
- cell number (HCC1569 [1]): 100
- cell number (TDF [2]): 93.4
- H1.0 immunofluorescence intensity (TDF [3]): 101 (inactive)
- H1.0 immunofluorescence intensity (HCC1569 [4]): 97.9 (inactive)

SMILES: CC(=O)OCC1(O)CC23CCC4c5ccoc5CCC4(C)C2CCC1C3 (stereo unspecified) [Cafestol acetate]
- cell number (HCC1569 [1]): 103
- cell number (TDF [2]): 98.6
- H1.0 immunofluorescence intensity (TDF [3]): 97.6 (inactive)
- H1.0 immunofluorescence intensity (HCC1569 [4]): 98.4 (inactive)

SMILES: CN(C)CCCOc1nn(Cc2ccccc2)c2ccccc12 [Benzydamine]
- cell number (HCC1569 [1]): 100
- cell number (TDF [2]): 83.7
- H1.0 immunofluorescence intensity (TDF [3]): 104 (inactive)
- H1.0 immunofluorescence intensity (HCC1569 [4]): 103 (inactive)

SMILES: Nc1ccn(C2CCC(CO)O2)c(=O)n1 (stereo unspecified) [2',3'-dideoxycytidine]
- cell number (HCC1569 [1]): 99.7
- cell number (TDF [2]): 102
- H1.0 immunofluorescence intensity (TDF [3]): 89.2 (inactive)
- H1.0 immunofluorescence intensity (HCC1569 [4]): 87.7 (inactive)

SMILES: O=C(CCCCCCc1ccccc1)c1ncc(-c2ccccn2)o1 [7-phenyl-1-[5-(2-pyridinyl)-1,3-oxazol-2-yl]-1-heptanone]
- cell number (HCC1569 [1]): 104
- cell number (TDF [2]): 104
- H1.0 immunofluorescence intensity (TDF [3]): 98.3 (inactive)
- H1.0 immunofluorescence intensity (HCC1569 [4]): 107 (inactive)

SMILES: CC12CCC(=O)C=C1CCC1C2CCC2(C)C1CCC2(O)C(=O)CO (stereo unspecified) [Cortexolone]
- cell number (HCC1569 [1]): 98.2
- cell number (TDF [2]): 99.3
- H1.0 immunofluorescence intensity (TDF [3]): 90.2 (inactive)
- H1.0 immunofluorescence intensity (HCC1569 [4]): 96.2 (inactive)

SMILES: OCc1ccc(-c2nn(Cc3ccccc3)c3ccccc23)o1
- cell number (HCC1569 [1]): 102
- cell number (TDF [2]): 106
- H1.0 immunofluorescence intensity (TDF [3]): 98.9 (inactive)
- H1.0 immunofluorescence intensity (HCC1569 [4]): 106 (inactive)

SMILES: COc1cccc(C(=O)NCCN2CCN(c3ccc(Cl)cc3)CC2)c1
- cell number (HCC1569 [1]): 101
- cell number (TDF [2]): 109
- H1.0 immunofluorescence intensity (TDF [3]): 94.5 (inactive)
- H1.0 immunofluorescence intensity (HCC1569 [4]): 92.3 (inactive)

SMILES: Nc1ncnc2c1cnn2-c1ccccc1
- cell number (HCC1569 [1]): 103
- cell number (TDF [2]): 110
- H1.0 immunofluorescence intensity (TDF [3]): 91.4 (inactive)
- H1.0 immunofluorescence intensity (HCC1569 [4]): 104 (inactive)

SMILES: CN1CCc2cccc3c2C1Cc1ccc(O)c(O)c1-3.Cl (stereo unspecified) [Apomorphine hydrochloride hemihydrate]
- cell number (HCC1569 [1]): 89.9
- cell number (TDF [2]): 87.9
- H1.0 immunofluorescence intensity (TDF [3]): 94.8 (inactive)
- H1.0 immunofluorescence intensity (HCC1569 [4]): 99.6 (inactive)

SMILES: C=C1CC23CC1(O)CCC2C12C=CC(O)C(C)(C(=O)O1)C2C3C(=O)O (single isomer, unassigned; (+)) [(+)-Gibberellic acid]
- cell number (HCC1569 [1]): 108
- cell number (TDF [2]): 112
- H1.0 immunofluorescence intensity (TDF [3]): 98.6 (inactive)
- H1.0 immunofluorescence intensity (HCC1569 [4]): 89.5 (inactive)

SMILES: O=c1c(-c2ccc(O)cc2)coc2cc(OC3OC(CO)C(O)C(O)C3O)ccc12 (stereo unspecified) [Daidzin]
- cell number (HCC1569 [1]): 95.7
- cell number (TDF [2]): 108
- H1.0 immunofluorescence intensity (TDF [3]): 94.8 (inactive)
- H1.0 immunofluorescence intensity (HCC1569 [4]): 89.9 (inactive)

SMILES: O=C(O)CCCCC1CCSS1 (racemic)
- cell number (HCC1569 [1]): 104

SMILES: COC1C(OC(N)=O)C(O)C(Oc2ccc3c(O)c(NC(=O)c4ccc(O)c(CC=C(C)C)c4)c(=O)oc3c2C)OC1(C)C.[Na+] (stereo unspecified) [Novobiocin.Na]
- cell number (HCC1569 [1]): 103
- cell number (TDF [2]): 112
- H1.0 immunofluorescence intensity (TDF [3]): 95.7 (inactive)
- H1.0 immunofluorescence intensity (HCC1569 [4]): 103 (inactive)

SMILES: Nc1[nH]nc2nc3ccccc3nc12
- cell number (HCC1569 [1]): 95
- cell number (TDF [2]): 104
- H1.0 immunofluorescence intensity (TDF [3]): 101 (inactive)
- H1.0 immunofluorescence intensity (HCC1569 [4]): 115 (inactive)

SMILES: Cc1cn(-c2cc(NC(=O)c3ccc(C)c(Nc4nccc(-c5cccnc5)n4)c3)cc(C(F)(F)F)c2)cn1 [Nilotinib]
- cell number (HCC1569 [1]): 100
- cell number (TDF [2]): 73.5
- H1.0 immunofluorescence intensity (TDF [3]): 101 (inactive)
- H1.0 immunofluorescence intensity (HCC1569 [4]): 94.2 (inactive)

SMILES: Nc1ccc(C(=O)O)c(O)c1 [4-Aminosalicylic acid]
- cell number (HCC1569 [1]): 105
- cell number (TDF [2]): 98.2

SMILES: Oc1cc(O)c2c(c1)OC(c1ccc(O)c(O)c1)C(O)C2 (single isomer, unassigned; (+)) [(+)-Catechine]
- cell number (HCC1569 [1]): 102
- cell number (TDF [2]): 105
- H1.0 immunofluorescence intensity (TDF [3]): 91.8 (inactive)
- H1.0 immunofluorescence intensity (HCC1569 [4]): 88.4 (inactive)

SMILES: COc1cc(C(O)CO)ccc1OS(=O)(=O)[O-].[K+] (stereo unspecified) [MHPG sulfate potassium]
- cell number (HCC1569 [1]): 102
- cell number (TDF [2]): 105
- H1.0 immunofluorescence intensity (TDF [3]): 89.9 (inactive)
- H1.0 immunofluorescence intensity (HCC1569 [4]): 121 (inactive)

SMILES: Cl.NOCC(=O)O.NOCC(=O)O [O-(Carboxymethyl)hydroxylamine hemihydrochloride]
- cell number (HCC1569 [1]): 107
- cell number (TDF [2]): 97.9
- H1.0 immunofluorescence intensity (TDF [3]): 99.1 (inactive)
- H1.0 immunofluorescence intensity (HCC1569 [4]): 105 (inactive)

SMILES: CC1(C)CCCC2(C)C1CCC1(C)OC(=O)CC12 [(3aR)-(+)-Sclaerolide]
- cell number (HCC1569 [1]): 99
- cell number (TDF [2]): 105
- H1.0 immunofluorescence intensity (TDF [3]): 92.9 (inactive)
- H1.0 immunofluorescence intensity (HCC1569 [4]): 84.9 (inactive)
